From PubChem
APOBEC3G inh = APOBEC3G (human) deaminase inhibition; inhibition, % at 20 µM; hit rate 0.28% among 330,000; Q9HC16; AID 493012; recombinant A3G, ssDNA deamination FAM/TAMRA fluorescence;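 active means inhibition of at least 40% at 20 µM, with no more than 30% in the related APOBEC3A deaminase screen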;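 further: plate controls were DMSO wells with A3G for no effect and wells lacking A3G enzyme for full effect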
rCAG binder = binds r(CAG) RNA repeats; r(CAG) RNA repeat, TO-PRO-1 dye displacement fluorescence; inhibition, % at 3 µM; hit rate 1.3% among 370,000; AID 651821;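 active means inhibition above the plate cutoff, the mean of all test compounds on that plate plus 3 SD, cut at about 35% in these data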;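 further: 0% = DMSO alone and 100% = 100 µM mitoxantrone as full dye displacement; higher means more dye released from RNA so lower well fluorescence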
A3A deaminase = human APOBEC3A DNA deaminase inhibition; recombinant A3A, FAM/TAMRA ssDNA deamination fluorescence; hit rate 0.41% among 330,000; inhibition, % at 20 µM; P31941;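 active means at least 40% inhibition at 20 µM here, with at most 30% in a related deaminase screen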;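 further: plate controls were A3A with DMSO for no effect and wells lacking A3A enzyme for full effect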
Target sequence (P31941 whole entry, looked up): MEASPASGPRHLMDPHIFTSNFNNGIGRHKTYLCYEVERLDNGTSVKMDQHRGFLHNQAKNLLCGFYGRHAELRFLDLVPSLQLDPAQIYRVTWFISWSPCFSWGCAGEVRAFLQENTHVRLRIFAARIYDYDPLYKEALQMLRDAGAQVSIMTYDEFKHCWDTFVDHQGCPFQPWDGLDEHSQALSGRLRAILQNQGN
aDG glyco up = increases alpha dystroglycan glycosylation; hit rate 0.22% among 360,000; activation, % at 10 µM; Pro5-aDG cells, alpha-DG glycosylation AlphaScreen (IIH6); 0% Pro5, 100% B10-LARGE cell signal;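 active means activation of at least 8% versus controls, or a plate z-score of at least 8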;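 further: Pro5 are CHO cells carrying HIG-tagged alpha-DG that lacks glycosylation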
PHOSPHO1 block = inhibitors of human PHOSPHO1 phosphatase; Q8TCT1; recombinant PHOSPHO1, absorbance phosphatase assay; inhibition, % at 13.3 µM; hit rate 1.1% among 290,000; in the data active means inhibition above about 60%
ALR inh = human ALR oxidase inhibition via reduced H2O2; purified ALR, DTT oxidation, H2O2 HRP-luminol luminescence; inhibition, % (no concentration beside the values); hit rate 3.8% among 290,000; AID 485317;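 active means mean replicate inhibition above about 79%, with every replicate also reaching it, limit read from the data; inconclusive means only one of the two criteria met; inactive means mean below limit and not every replicate reaching it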
Target sequence (P55789 whole entry, looked up): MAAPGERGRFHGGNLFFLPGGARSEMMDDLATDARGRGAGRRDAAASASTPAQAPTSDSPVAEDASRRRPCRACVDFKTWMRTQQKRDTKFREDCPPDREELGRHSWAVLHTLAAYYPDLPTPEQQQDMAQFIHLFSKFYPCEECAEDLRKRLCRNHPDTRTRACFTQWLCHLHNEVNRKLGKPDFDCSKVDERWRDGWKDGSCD
The depositor's hits bear a star; ? = inconclusive; · = no result given. This is a sample that favours compounds with a hit; in the whole collection about 5.4% have one here.

SMILES	APOBEC3G inh	rCAG binder	A3A deaminase	aDG glyco up	PHOSPHO1 block	ALR inh
O=S(=O)(c1ccccc1)N1CCCc2nc(-c3ccc(F)cc3)ccc21	·	4	·	·	·	·
O=C(Nc1ccc(Nc2ccccc2)cc1)c1ccccc1	-10	0	-6	·	·	90*
Cc1ccc(-n2cc(C(C)(C)C)[nH]c2=S)cc1	-1	-4	-2	0	93*	39
Cc1nnc(N/N=C\c2ccc(-c3ccccc3[N+](=O)[O-])o2)n1N	·	4	·	0	-5	-19
Cc1ccc(N=c2sc(C)c(C)n2C)cc1	1	1	-3	0	-8	99*
CCc1nc2c(OCc3ccc(Cl)cc3Cl)cccn2c1N(C=O)Cc1ccc(OC)cc1	·	1	·	1	·	·
CN(C)S(=O)(=O)N1CCN(c2ccccc2)CC1	-2	-3	0	0	-9	79*
Cc1cccc(-n2c(CNC(=O)c3ccc(S(=O)(=O)N4CCCC4)cc3)n[nH]c2=S)c1	27	3	-4	0	80*	56
COc1cc(/C=C(\C#N)c2ccccn2)cc(OC)c1O	-31	6	-33	0	-8	98*
O=[N+]([O-])c1ccc2[nH]c(=S)[nH]c2c1	·	3	·	0	·	·
COc1cc(/C=N/Nc2ccccc2)ccc1O	-5	7	-1	0	1	99*
C/C(=N/NC(=O)CSc1nnc(-c2ccccc2)n1-c1ccc(Cl)cc1)c1cccc(O)c1	·	3	·	·	·	·
COC(=O)[C@]12C[C@H](CC(=O)N3CCSCC3)C(=O)N(Cc3ccco3)C1=C[C@H](COCc1ccccc1)O[C@@H]2C	·	6	·	·	·	·
C/C(=N\NC(=O)Cc1cc(=O)[nH][nH]1)c1ccc([N+](=O)[O-])cc1	·	0	·	·	·	·
[O-][n+]1c2c(c3c4non(O)c4ccc31)CCCC2	-3	12	3	0	23	94*
Cc1cc(C)c(S(=O)(=O)Nc2ccc(N3CCOCC3)cc2)c(C)c1	-1	1	-1	0	39	86*
CCCn1c(N)c(NCCN2CCOCC2)c(=O)[nH]c1=O	-4	-4	4	0	27	99*
CC(=O)Nc1ccc(Nc2nc(-c3ccccc3)nc3ccccc23)cc1	-1	18	30	0	-7	99*
COc1ccc(/C=C2\Oc3cc(OCC(=O)N4CCC(C(=O)O)CC4)ccc3C2=O)c(OC)c1	-8	·	-3	0	34	·
O=C(OC1CCCC1)c1ccc(Cl)cc1Cl	·	2	·	0	·	·
CC(C)C(NC(=O)CSCc1ccc([N+](=O)[O-])cc1)C(C)C	-7	-4	-1	0	17	98*
CN1OC[C@@H]2CN(C(=O)CCc3ccccc3)[C@H](c3cccc(Oc4ccccc4)c3)C[C@@H]21	·	0	·	0	·	·
C/C(=N\NC(=O)c1c[nH]c2ccccc12)c1ccccn1	3	7	4	1	40	·
Cc1ccc(OCc2nnc(SCc3nc4ccccc4[nH]3)n2Cc2ccco2)cc1	-3	-1	-3	1	84*	11
Cc1cc(C(=O)CSc2nnc(-c3ccco3)o2)c(C)n1Cc1ccco1	5	7	13	1	1	-1
SMILES	APOBEC3G inh	rCAG binder	A3A deaminase	aDG glyco up	PHOSPHO1 block	ALR inh
COc1ccc(N2CCN(CCCNC(=O)CCc3cccc(F)c3)CC2)cc1	·	-1	·	·	·	·
C=C(C)/C=C1/C(Cc2ccccc2)N(CC2CC2)C(=N)N1C(=O)OCc1ccccc1 (centres undefined)	·	1	·	·	·	·
Cc1ccc(C(=O)NC2CCCCN(Cc3cccc(F)c3)C2=O)cc1 (centres undefined)	·	-1	·	·	·	·
Cc1cccc(N2CCN(c3cccc(C)c3)C2c2cccnc2)c1	-10	-1	-2	0	-8	95*
Nc1ccc(Oc2cc(N)cc(Oc3ccccc3)c2)cc1	-5	7	-3	0	·	100*
O=S1(=O)c2ccc(N3CC[C@@H](O)C3)cc2O[C@H]2CCN1C2	·	8	·	·	·	·
COCCn1c(SCC(=O)c2ccccc2)nc2ccccc2c1=O	-8	-6	-2	0	-9	97*
CCOc1ccc(-c2cc(N3C(=O)Nc4ccccc4N3O)n[nH]2)cc1	-9	5	-3	0	52	98*
